Measured values taken from PubChem BioAssay (NCI).
About 79,000 compounds went through this panel and 15% of them were active in at least one assay; those are over-represented in the sample as a whole. Activity calls are given as the source filed them. Rule as the data show it: active = growth inhibition above about 70%; inactive = the rest.

Legend:
[1] = NCI Yeast Anticancer Drug Screen. Data for the rad52 strain (AID 147);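 also: 0% = growth of vehicle-treated control cultures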; conditions: S. cerevisiae rad52 mutant growth inhibition, active compounds read high
Summary of the method: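 Here a repair-compromised yeast strain receives each compound; its growth is then quantified and normalised to vehicle-only controls.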

[2] = NCI Yeast Anticancer Drug Screen. Data for the rad50EPP+ strain (AID 151);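 also: 0% = growth of vehicle-treated control cultures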; conditions: S. cerevisiae rad50 mutant strain, active compounds read high
Summary of the method: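 Read-out is yeast growth inhibition relative to vehicle; cells used were the rad50EPP+ strain.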

[3] = NCI Yeast Anticancer Drug Screen. Data for the rad50 strain (AID 155);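 also: 0% = growth of vehicle-only cultures of the same strain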; conditions: S. cerevisiae rad50 strain growth inhibition, active compounds read high
Summary of the method: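 Compounds were tested on a yeast strain with an engineered DNA damage repair alteration; the reported value is growth inhibition normalised to vehicle treatment.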

[4] = NCI Yeast Anticancer Drug Screen. Data for the mec2-1 strain (AID 157); conditions: S. cerevisiae mec2-1 strain, active compounds read high
Summary of the method: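 Using mec2-1 yeast: add compound, measure growth, express inhibition versus vehicle-treated cultures.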

[5] = NCI Yeast Anticancer Drug Screen. Data for the rad14 strain (AID 159);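 also: 0% = growth of vehicle-treated control cultures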; conditions: S. cerevisiae rad14 strain growth inhibition, active compounds read high
Summary of the method: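 Compound-treated yeast with a defined DNA-repair lesion; growth inhibition normalised to vehicle-treated cultures.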

[6] = NCI Yeast Anticancer Drug Screen. Data for the sgs1 mgt1 strain (AID 161);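 also: 0% = growth of cultures given vehicle only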; conditions: S. cerevisiae sgs1 mgt1 strain, active compounds read high
Summary of the method: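 Growth of a repair-deficient yeast mutant was monitored after compound treatment and expressed as inhibition relative to vehicle-treated cultures.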

[7] = NCI Yeast Anticancer Drug Screen. Data for the cln2 rad14 strain (AID 165);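 also: 0% = growth equal to vehicle treated cultures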; conditions: S. cerevisiae cln2 rad14 strain, active compounds read high
Summary of the method: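 Yeast strain cln2 rad14, bearing defects in cell cycle control and DNA repair, serves as the test system; values reflect growth inhibition compared with vehicle.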

[8] = NCI Yeast Anticancer Drug Screen. Data for the bub3 strain (AID 167); conditions: S. cerevisiae bub3 mutant strain, active compounds read high
Summary of the method: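 Growth of a checkpoint-deficient yeast mutant is measured after compound exposure. Values represent inhibition relative to vehicle.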

[9] = NCI Yeast Anticancer Drug Screen. Data for the wt2 strain (AID 169);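 also: 0% = growth of vehicle-treated yeast cultures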; conditions: S. cerevisiae wt2 strain growth inhibition, active compounds read high
Summary of the method: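 Treated yeast vs. vehicle-treated yeast: growth inhibition determined.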

[10] = NCI Yeast Anticancer Drug Screen. Data for the mlh1 strain (AID 171);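 also: 0% = growth of vehicle-treated control cultures of the same strain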; conditions: S. cerevisiae mlh1 strain growth inhibition, active compounds read high
Summary of the method: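 A yeast strain with a defined genetic lesion serves as the test organism. Cultures receive compound or vehicle, and growth is measured.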

[11] = NCI Yeast Anticancer Drug Screen. Data for the sgs1 strain (AID 173);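 also: 0% = growth of vehicle-only control cultures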; conditions: S. cerevisiae sgs1 mutant, active compounds read high
Summary of the method: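 A genetically defined yeast mutant is incubated with the test compound, and its growth is compared to that of the same strain given vehicle.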

[12] = NCI Yeast Anticancer Drug Screen. Data for the mlh1 rad18 strain (AID 175); conditions: S. cerevisiae mlh1 rad18 strain growth inhibition, active compounds read high
Summary of the method: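 Steps: expose repair-defective yeast to compound; measure growth; express inhibition against vehicle-treated controls.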

[13] = NCI Yeast Anticancer Drug Screen. Data for the rad18 strain (AID 177); conditions: S. cerevisiae rad18 mutant growth inhibition, active compounds read high
Summary of the method: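 Measured value is growth inhibition of a yeast strain bearing a DNA repair alteration, referenced to vehicle-treated cells.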

[14] = NCI Yeast Anticancer Drug Screen. Data for the CLN2oe strain (AID 163);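 also: 0% = growth of vehicle-only control cultures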; conditions: S. cerevisiae CLN2oe strain, active compounds read high
Summary of the method: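 Whole-cell yeast growth assay. A strain engineered for altered cell-cycle control received compound, and inhibition relative to vehicle-treated cultures was recorded.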

[15] = NCI Yeast Anticancer Drug Screen. Data for the wt1 strain (AID 149);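 also: 0% = growth of vehicle-treated wt1 cultures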; conditions: S. cerevisiae wt1 strain (SPY 50644) growth inhibition, active compounds read high
Summary of the method: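 Readout: yeast growth inhibition, normalised to vehicle controls, in the wt1 strain exposed to test compounds.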

[16] = at 5.0 µM (retest, dose inferred, filed as 0.5)
[17] = at 50.0 µM (retest, dose inferred, filed as 5.0)

Measured: growth inhibition

Nc1cc(F)cc2c1-c1ccc(F)cc1C2
active: [1]; at 100.0 µM 92% | [2]; at 33.0 µM 90% | [2]; at 100.0 µM 95% | [3]; at 50.0 µM 87% | [3]; at 100.0 µM 92% | [4]; at 50.0 µM 74.6% | [4]; at 100.0 µM 91% | [5]; at 100.0 µM 94% | [6]; at 50.0 µM 77% | [7]; at 50.0 µM 78.5% | [8]; at 50.0 µM 78.5% | [8]; at 100.0 µM 91% | [9]; at 100.0 µM 89% | [10]; at 100.0 µM 92% | [11]; at 100.0 µM 93% | [12]; at 50.0 µM 87.7% | [13]; at 100.0 µM 94%
inactive: [1]; at 1.2 µM -1% | [1]; at 3.7 µM -1% | [1]; at 11.0 µM 3% | [1]; at 33.0 µM 30% | [2]; at 1.2 µM 3% | [2]; at 3.7 µM 10% | [2]; at 11.0 µM 25% | [3]; at 1.2 µM 6% | [3]; at 3.7 µM -41% | [3]; [16] 1% | [3]; at 11.0 µM 33% | [3]; at 33.0 µM 47% | [3]; [17] 60% | [4]; at 1.2 µM -1% | [4]; at 3.7 µM 1% | [4]; [16] 2% | [4]; at 11.0 µM 2% | [4]; at 33.0 µM 23% | [4]; [17] 18% | [5]; at 1.2 µM 4% | [5]; at 3.7 µM 5% | [5]; at 11.0 µM 9% | [5]; at 33.0 µM 27% | [6]; [16] -5% | [6]; [17] 7% | [7]; [16] 0% | [7]; [17] 40% | [8]; at 1.2 µM -1% | [8]; at 3.7 µM -2% | [8]; [16] 3% | [8]; at 11.0 µM -2% | [8]; at 33.0 µM 16% | [8]; [17] 27% | [9]; at 1.2 µM -3% | [9]; at 3.7 µM 5% | [9]; at 11.0 µM -3% | [9]; at 33.0 µM 15% | [10]; at 1.2 µM -4% | [10]; at 3.7 µM -3% | [10]; at 11.0 µM -3% | [10]; at 33.0 µM 14% | [11]; at 1.2 µM -3% | [11]; at 3.7 µM 0% | [11]; at 11.0 µM 6% | [11]; at 33.0 µM 46% | [12]; [16] -1% | [12]; [17] 61% | [13]; at 1.2 µM -1% | [13]; at 3.7 µM 4% | [13]; at 11.0 µM 7% | [13]; at 33.0 µM 49%

COc1cc(CNc2ccc(C(C)C)cc2)cc(OC)c1OC
inactive: [1]; at 1.2 µM 21% | [1]; at 3.7 µM 3% | [1]; at 11.0 µM -17% | [1]; at 33.0 µM 13% | [3]; at 1.2 µM 13% | [3]; at 3.7 µM 0% | [3]; [16] -1% | [3]; at 11.0 µM -2% | [3]; at 33.0 µM -19% | [3]; [17] -3% | [3]; at 50.0 µM 32.5% | [4]; at 1.2 µM 8% | [4]; at 3.7 µM -8% | [4]; [16] -42% | [4]; at 11.0 µM -4% | [4]; at 33.0 µM -25% | [4]; [17] 1% | [4]; at 50.0 µM 25.4% | [4]; at 100.0 µM 59% | [5]; at 1.2 µM -6% | [5]; at 3.7 µM -17% | [5]; at 11.0 µM -31% | [5]; at 33.0 µM -50% | [6]; [16] -7% | [6]; [17] 25% | [6]; at 50.0 µM 64% | [14]; at 1.2 µM -12% | [14]; at 3.7 µM -19% | [14]; at 11.0 µM -28% | [14]; at 33.0 µM -50% | [14]; at 100.0 µM -4% | [7]; [16] 6% | [7]; [17] 24% | [7]; at 50.0 µM 6.85% | [8]; at 1.2 µM -13% | [8]; at 3.7 µM -22% | [8]; [16] 13% | [8]; at 11.0 µM -26% | [8]; at 33.0 µM -6% | [8]; at 50.0 µM 65.2% | [9]; at 1.2 µM -1% | [9]; at 3.7 µM -26% | [9]; at 11.0 µM -9% | [9]; at 33.0 µM -20% | [9]; at 100.0 µM 69% | [10]; at 1.2 µM -2% | [10]; at 3.7 µM -21% | [10]; at 11.0 µM -15% | [10]; at 33.0 µM -20% | [11]; at 1.2 µM 26% | [11]; at 3.7 µM 23% | [11]; at 11.0 µM 21% | [11]; at 33.0 µM 11% | [12]; [16] -11% | [12]; [17] 32% | [12]; at 50.0 µM 55.7% | [13]; at 1.2 µM 4% | [13]; at 3.7 µM 9% | [13]; at 11.0 µM -5% | [13]; at 33.0 µM 9% | [13]; at 100.0 µM 64%
active: [1]; at 100.0 µM 78% | [3]; at 100.0 µM 73% | [5]; at 100.0 µM 72% | [8]; [17] 78% | [8]; at 100.0 µM 71% | [10]; at 100.0 µM 76% | [11]; at 100.0 µM 84%

CCc1[nH]nc(C(N)=O)c1N=NN(C)C
active: [2]; at 100.0 µM 95% | [3]; at 33.0 µM 90% | [3]; [17] 85% | [3]; at 50.0 µM 90.1% | [3]; at 100.0 µM 97% | [4]; at 100.0 µM 94% | [11]; at 100.0 µM 88% | [12]; at 50.0 µM 70.7%
inactive: [15]; at 1.2 µM -6% | [15]; at 3.7 µM -4% | [15]; at 11.0 µM -7% | [15]; at 33.0 µM -5% | [15]; at 100.0 µM 1% | [2]; at 1.2 µM 0% | [2]; at 3.7 µM 12% | [2]; at 11.0 µM 27% | [2]; at 33.0 µM 69% | [3]; at 1.2 µM -4% | [3]; at 3.7 µM 5% | [3]; [16] -118% | [3]; at 11.0 µM 49% | [4]; at 1.2 µM 3% | [4]; at 3.7 µM -1% | [4]; [16] -46% | [4]; at 11.0 µM 7% | [4]; at 33.0 µM 25% | [4]; [17] 11% | [4]; at 50.0 µM 17.7% | [5]; at 1.2 µM -1% | [5]; at 3.7 µM -3% | [5]; at 11.0 µM 3% | [5]; at 33.0 µM 13% | [5]; at 100.0 µM 41% | [14]; at 1.2 µM -2% | [14]; at 3.7 µM -3% | [14]; at 11.0 µM 0% | [14]; at 33.0 µM 1% | [14]; at 100.0 µM 18% | [7]; [16] -53% | [7]; [17] -35% | [7]; at 50.0 µM 21.1% | [8]; at 1.2 µM -9% | [8]; at 3.7 µM -5% | [8]; [16] -66% | [8]; at 11.0 µM -3% | [8]; at 33.0 µM -6% | [8]; [17] -84% | [8]; at 50.0 µM -15.4% | [8]; at 100.0 µM 14% | [10]; at 1.2 µM 4% | [10]; at 3.7 µM -4% | [10]; at 11.0 µM -2% | [10]; at 33.0 µM 6% | [10]; at 100.0 µM 21% | [11]; at 1.2 µM 0% | [11]; at 3.7 µM -5% | [11]; at 11.0 µM 15% | [11]; at 33.0 µM 53% | [12]; [16] -126% | [12]; [17] 1%
